Source: PubChem BioAssay (NCI)
About 83,000 compounds went through this panel and 20% of them were active in at least one assay; those are over-represented in the sample as a whole.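 Note: values are percent growth. 100 is the growth of untreated cells, values between 100 and 0 indicate rising inhibition; between -100 and 0 indicates cell death.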 The source made the active and inactive calls. The calls were made as follows: active = growth percent below 10; inactive = the rest.

Experiments:
Experiment in all cases: NCI-60 one-dose screen, 48 h (100 = growth as untreated, 0 = no growth, -100 = all killed)
Conditions in all cases: 10 µM
NCI-H23 lung = system: NCI-H23 lung
NCI-H226 lung = system: NCI-H226 lung
HOP-62 NSCLC = system: HOP-62 NSCLC
NCI-H460 lung = system: NCI-H460 lung
HOP-92 NSCLC = system: HOP-92 NSCLC
NCI-H522 lung = system: NCI-H522 lung
A549/ATCC NSCLC = system: A549/ATCC NSCLC
786-0 renal = system: 786-0 renal
NCI-H322M lung = system: NCI-H322M lung
COLO 205 colon = system: COLO 205 colon

Measured: growth

CN(C)CCCOc1cccc(NC2=C(Cl)C(=O)C(Nc3cccc(OCCCN(C)C)c3)=C(Cl)C2=O)c1
inactive: NCI-H460 lung 38.3% | A549/ATCC NSCLC 52%
active: NCI-H23 lung -67.1% | NCI-H226 lung -70% | HOP-62 NSCLC -85.1% | HOP-92 NSCLC -74.3% | NCI-H522 lung -79.5% | 786-0 renal -94.2%

CC(=O)OC1C=CC(OC(C)=O)O1 (stereo not given)
inactive: NCI-H23 lung 89.4% | NCI-H226 lung 80% | NCI-H322M lung 101% | NCI-H460 lung 96.5% | NCI-H522 lung 79.2% | A549/ATCC NSCLC 103% | 786-0 renal 94.6% | COLO 205 colon 97.1%

CCN(CC)CCCC(Nc1c2ccc(Cl)cc2nc2ccc(OC)cc12)c1ccc(F)cc1 (stereo not given)
inactive: NCI-H23 lung 86.9% | NCI-H226 lung 94.1% | NCI-H322M lung 14.7% | A549/ATCC NSCLC 18.4%
active: NCI-H460 lung -17.8% | NCI-H522 lung -24.3% | 786-0 renal -70.8%

c1ccc(CCCCc2ccc3ccccc3n2)cc1
inactive: NCI-H23 lung 102% | NCI-H226 lung 94.8% | NCI-H322M lung 99.7% | NCI-H460 lung 105% | NCI-H522 lung 75.3% | A549/ATCC NSCLC 98.5% | 786-0 renal 102%

CCOC(=O)c1cocc1C(=O)O
inactive: NCI-H23 lung 109% | NCI-H226 lung 102% | NCI-H322M lung 110% | NCI-H460 lung 104% | NCI-H522 lung 106% | A549/ATCC NSCLC 101% | 786-0 renal 103% | COLO 205 colon 108%

CC(C)(C)c1ccc(S(=O)(=O)N[C@H]2CC[C@H]3[C@@H]4CCc5cc(O)ccc5[C@H]4CC[C@]23C)cc1
inactive: NCI-H23 lung 50.3% | NCI-H226 lung 55.7% | NCI-H322M lung 78.7% | NCI-H460 lung 33.7% | NCI-H522 lung 31.8% | A549/ATCC NSCLC 28.5% | 786-0 renal 49.6%

NC(N)=N/N=C(\c1ccccc1)C(O)c1ccccc1 (stereo not given)
inactive: NCI-H23 lung 101% | NCI-H226 lung 96.1% | NCI-H322M lung 101% | HOP-92 NSCLC 95% | NCI-H522 lung 82.5% | A549/ATCC NSCLC 102% | 786-0 renal 98.3% | COLO 205 colon 101%

COc1ccc(C(=O)CC(CC(=O)c2ccc(OC)cc2)c2c(C)nn(-c3ccccc3)c2Cl)cc1
inactive: NCI-H23 lung 90.7% | NCI-H226 lung 92.8% | NCI-H322M lung 96.5% | NCI-H460 lung 97.5% | NCI-H522 lung 79.4% | A549/ATCC NSCLC 95.1% | 786-0 renal 86.3% | COLO 205 colon 117%

CC(=O)Nc1ccc(CC[C@H]2CCC/C=C/[C@@H]3C[C@H](O)C[C@H]3[C@H](O)/C=C/C(=O)O2)cc1
inactive: NCI-H226 lung 10.1% | HOP-62 NSCLC 15.7% | NCI-H460 lung 13.3% | A549/ATCC NSCLC 11.9%
active: NCI-H23 lung -19% | HOP-92 NSCLC -15% | NCI-H522 lung -39.3%

O=C(CCCSc1nc(-c2ccc(Cl)cc2)cc(-c2ccc(Cl)cc2)n1)NO
active: NCI-H226 lung 2.42% | NCI-H460 lung 0.534% | NCI-H522 lung 6% | 786-0 renal 6.25%
inactive: NCI-H23 lung 13.2% | HOP-62 NSCLC 15.4% | HOP-92 NSCLC 28% | A549/ATCC NSCLC 10.2%

CCOc1ccccc1/C=N\N=C\c1ccccc1O
inactive: NCI-H23 lung 87.7% | NCI-H226 lung 104% | NCI-H322M lung 93.8% | NCI-H460 lung 107% | NCI-H522 lung 99.8% | A549/ATCC NSCLC 108% | 786-0 renal 106%

O=C(N/N=C/c1cc([N+](=O)[O-])ccc1O)c1cccc2ccccc12
inactive: NCI-H23 lung 45.3% | NCI-H226 lung 42.6% | NCI-H322M lung 45.4% | NCI-H460 lung 20.7% | NCI-H522 lung 21.9% | A549/ATCC NSCLC 54.8% | 786-0 renal 36.5% | COLO 205 colon 48.9%

CC(C)(C)c1ccc(S(=O)(=O)N[C@H]2CC[C@H]3[C@@H]4CCc5cc(OS(=O)(=O)O)ccc5[C@H]4CC[C@]23C)cc1
inactive: NCI-H23 lung 56.8% | NCI-H226 lung 52.4% | NCI-H322M lung 61% | NCI-H460 lung 26.2% | A549/ATCC NSCLC 31.6% | 786-0 renal 50% | COLO 205 colon 13.8%

COc1cc2nc(SCC(=O)Nc3cc(OC)c(OC)c(OC)c3)n(Cc3ccccc3)c(=O)c2cc1OC
inactive: NCI-H23 lung 69.6% | NCI-H226 lung 45.9% | NCI-H322M lung 65.2% | NCI-H460 lung 68.7% | A549/ATCC NSCLC 28.1% | COLO 205 colon 96.2%
active: 786-0 renal -6.9%

COC(=O)c1cc2oc(/C=C3/SC(=S)N(N)C3=O)cc2n1Cc1ccccc1
active: HOP-92 NSCLC -69%
inactive: NCI-H23 lung 58.4% | NCI-H226 lung 57% | NCI-H322M lung 39.4% | NCI-H460 lung 40.5% | A549/ATCC NSCLC 53.4% | COLO 205 colon 75%

CCC(c1ccc(OC)cc1)C(CC)c1ccc(O)c(CN2CCN(C)CC2)c1 (stereo not given)
active: COLO 205 colon -83.5%
inactive: NCI-H23 lung 57.8% | NCI-H226 lung 88.9% | NCI-H322M lung 76.1% | NCI-H460 lung 51.8% | NCI-H522 lung 61.9% | 786-0 renal 57.6%

OC(CNc1ccnc2cc(Cl)ccc12)CNC1CCCCC1 (stereo not given)
active: COLO 205 colon -25.4%
inactive: NCI-H23 lung 86.7% | NCI-H226 lung 105% | NCI-H322M lung 74.7% | NCI-H460 lung 109% | NCI-H522 lung 49.6% | A549/ATCC NSCLC 88.4% | 786-0 renal 87.9%

CCCCC1(O)CCCCC1
inactive: NCI-H23 lung 108% | NCI-H226 lung 97.3% | NCI-H322M lung 105% | NCI-H460 lung 108% | A549/ATCC NSCLC 103% | 786-0 renal 92.6% | COLO 205 colon 99.1%

CN(C)c1ccc(/C=N/NC(=O)c2cccc3ccccc23)c(Cl)c1
inactive: NCI-H226 lung 61.2% | NCI-H322M lung 57.6% | NCI-H460 lung 19.2% | NCI-H522 lung 22.6% | A549/ATCC NSCLC 26.8% | 786-0 renal 56.1% | COLO 205 colon 19.7%
active: NCI-H23 lung 1.31%

Cc1ccc(-n2nnnc2N)c(C)c1
inactive: NCI-H23 lung 98.1% | NCI-H226 lung 115% | NCI-H322M lung 121% | NCI-H460 lung 103% | NCI-H522 lung 112% | A549/ATCC NSCLC 104% | 786-0 renal 105% | COLO 205 colon 117%

IC(I)I
inactive: NCI-H23 lung 102% | NCI-H226 lung 100% | NCI-H322M lung 102% | NCI-H460 lung 109% | NCI-H522 lung 119% | A549/ATCC NSCLC 102% | 786-0 renal 101%

O=C1/C(=C/c2cccc(F)c2)Cc2ccccc21
inactive: NCI-H23 lung 101% | NCI-H226 lung 105% | NCI-H322M lung 94.4% | NCI-H460 lung 107% | HOP-92 NSCLC 73.5% | A549/ATCC NSCLC 87.7% | 786-0 renal 98.1% | COLO 205 colon 124%

NC(N)=N/N=C(\N=Nc1ccccc1)c1ccc(Cl)cc1
inactive: NCI-H23 lung 78.9% | NCI-H226 lung 82.3% | NCI-H322M lung 64.8% | NCI-H460 lung 40% | NCI-H522 lung 29.9% | A549/ATCC NSCLC 52.7% | 786-0 renal 46.7% | COLO 205 colon 48.1%

CCCC1(CN2c3ccccc3Sc3ccc(Cl)cc32)CCN(CC)C1 (stereo not given)
inactive: NCI-H226 lung 32.4% | NCI-H322M lung 25.5% | A549/ATCC NSCLC 18.6%
active: NCI-H23 lung 5.21% | NCI-H460 lung -100% | NCI-H522 lung -75.2% | 786-0 renal -95.7% | COLO 205 colon -80.8%

C[C@]12CC[C@@H]3c4ccc(OS(=O)(=O)O)cc4CC[C@H]3[C@@H]1CC[C@@H]2NS(=O)(=O)c1ccc(-c2ccccc2)cc1
inactive: NCI-H23 lung 61.5% | NCI-H226 lung 68.4% | NCI-H322M lung 86.9% | NCI-H460 lung 43.3% | NCI-H522 lung 44.4% | A549/ATCC NSCLC 36.3% | 786-0 renal 69.6% | COLO 205 colon 47.4%

Cc1cc(C)nc(NS(=O)(=O)c2ccc(Nc3nc4nc(NCc5ccccc5)nc(-c5ccc(O)cc5)c4c(=O)[nH]3)cc2)n1
active: HOP-92 NSCLC -11.1%
inactive: NCI-H23 lung 31.6% | NCI-H226 lung 31.9% | NCI-H322M lung 10.2% | NCI-H460 lung 16.4% | A549/ATCC NSCLC 43.9%

O=c1oc2c(cc1-c1ccc(F)cc1)C(O)Oc1ccccc1-2 (stereo not given)
inactive: NCI-H23 lung 99.2% | NCI-H226 lung 105% | NCI-H322M lung 83.1% | NCI-H460 lung 80.8% | HOP-92 NSCLC 48.8% | A549/ATCC NSCLC 88.9% | COLO 205 colon 101%

CC(=O)/C(=C/c1ccc(Br)cc1)C(=O)c1ccccc1
inactive: NCI-H23 lung 99.5% | NCI-H226 lung 87.8% | NCI-H322M lung 115% | NCI-H460 lung 103% | NCI-H522 lung 85.2% | A549/ATCC NSCLC 94% | 786-0 renal 84.5% | COLO 205 colon 111%

CCN1C(=O)CC(SC2CC(=O)N(CC)C2=O)C1=O (stereo not given)
inactive: NCI-H23 lung 95.9% | NCI-H226 lung 104% | NCI-H322M lung 110% | NCI-H460 lung 109% | NCI-H522 lung 96.1% | A549/ATCC NSCLC 104% | 786-0 renal 101% | COLO 205 colon 81.4%

COc1ccc(Cl)cc1Nc1nc(C(F)(F)F)ccc1C(=O)N/N=C/c1cc(OC)c(OC)c(OC)c1
inactive: NCI-H23 lung 54.9% | NCI-H226 lung 30.7% | NCI-H460 lung 21.4% | A549/ATCC NSCLC 59.4% | COLO 205 colon 12.8%
active: NCI-H322M lung 8.92% | HOP-92 NSCLC -12%

N=C1S/C(=C/c2ccc(-c3ccc4c(c3)C(=O)NC4=O)o2)C(=O)N1c1ccc(Br)cc1
inactive: NCI-H23 lung 55.8% | NCI-H226 lung 66.5% | NCI-H322M lung 43% | NCI-H460 lung 34.6% | NCI-H522 lung 35.5% | A549/ATCC NSCLC 34.5% | 786-0 renal 45.9% | COLO 205 colon 55.1%

COc1cc(-c2ccc[nH]2)[nH]c1/C=C1\N=C(C)C(C(=O)NC(C)C)=C1C
inactive: NCI-H23 lung 40.5% | NCI-H226 lung 42.7% | NCI-H322M lung 39.2% | NCI-H522 lung 13.4% | A549/ATCC NSCLC 14.7% | COLO 205 colon 26.9%
active: NCI-H460 lung 9.93% | 786-0 renal 8.09%

O=C(CCl)Oc1ccc(OC(=O)CCl)cc1
inactive: NCI-H23 lung 78.3% | NCI-H226 lung 96.5% | NCI-H322M lung 101% | NCI-H460 lung 95% | A549/ATCC NSCLC 96% | 786-0 renal 82%
active: NCI-H522 lung -14.1%

C[C@]12CC[C@@H]3c4ccc(O)cc4CC[C@H]3[C@@H]1CC[C@@H]2NS(=O)(=O)c1ccc(C(F)(F)F)cc1
active: NCI-H460 lung 3.9% | COLO 205 colon 9.34%
inactive: NCI-H23 lung 56.4% | NCI-H226 lung 51.6% | NCI-H322M lung 63.8% | A549/ATCC NSCLC 23.5% | 786-0 renal 57.4%
